Vif inh: HIV Vif self-association inhibitors, primary screen, imaging, HEK293T, single point; HEK293T cells, Vif self-association by quenched fluorescence, 24 h; inhibition, % at 7.49 µM; actives 0.35% (n = 340,000); AID 602346, 2012; in the data active means inhibition above about 50%, passing the limit was not always enough; inconclusive means no clear call, values can overlap the other calls; inactive means below about 31%
SKN-1 block: suppressors of acrylamide-induced Pgst-4::GFP reporter in worms, primary screen, SKN-1 inhibitor project, whole organism, uHTS, GFP/RFP fluorescence ratio, strain VP596; C. elegans VP596 Pgst-4::GFP/RFP ratio, 24 h; AID 624304, 2012; inhibition, % at 21.8 µM; actives 0.49% (n = 360,000);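 active means interference check ratio from 0.5 to 1.5 plus GFP to RFP signal ratio inhibition reaching or exceeding a fixed threshold, cut at about 30% in these data, passing the limit was not always enough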
SMARCA2 activ: SMARCA2 (BRM) function activators, primary screen, cell-based, luminescence, high throughput | MG213 cells, MMTV-luciferase reporter, dexamethasone, overnight | activation, % at 9.1 µM | actives 1% (n = 370,000); in the data active means activation above about 7.8%;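 further: 0% = vehicle wells and 100% = reference activator wells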
GRIN3A LBD mod: binders of NR3A ligand-binding domain, primary screen, biophysical, differential scanning fluorimetry, uHTS; Tm shift relative to glycine control, % at 25 µM; NR3A LBD differential scanning fluorimetry, Tm shift; 0% = protein alone, 100% = glycine-bound protein; actives 2.5% (n = 340,000);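 active means melting temperature shift of at least 10% of the positive control shift, at one fixed dose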
NadD inh: inhibitors of S. aureus NadD, primary screen, biochemical, colorimetric, uHTS; inhibition, % at 20 µM; Nicotinate-nucleotide adenylyltransferase NadD (Staphylococcus aureus N315); actives 0.78% (n = 360,000); purified NadD enzyme, colorimetric absorbance read-out; in the data active means inhibition above about 26%
esBAF inh: Bmi1 luciferase reporter increase in mESCs, primary screen, esBAF inhibitor project, mouse ES cells, Bmi1 luciferase knock-in, single point. 24 h; 100% = twice the neutral-well signal. reporter increase, % at 12.5 µM. actives 2% (n = 350,000). AID 602393, 2012; in the data active means activation above about 40%; inconclusive means no clear call, values can overlap the other calls;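 further: 0% = median of the plate's neutral control wells and 100% = double that signal; a rise in the Bmi1 reporter signal indicates esBAF inhibition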
* hit, by the source's call; ? = inconclusive; . = no result given; + = active, no number. An excerpt weighted towards active compounds, which were near 5.2% of everything screened.

SMILES	Vif inh	SKN-1 block	SMARCA2 activ	GRIN3A LBD mod	NadD inh	esBAF inh
CCOC(=O)c1ccc2nc(NC(=O)c3cccs3)sc2c1	-11	11	5	42*	-5	-4
O=C(C[C@@H]1C=C[C@H](NC(=O)Nc2ccc(C(F)(F)F)cc2)[C@@H](CO)O1)NCc1cccc(F)c1	.	.	.	.	.	-3
O=C(NCCc1ccccc1)c1ccc(NC(=O)C2CC2)cc1	5	9	1	-1	1	45*
Cc1cc(C)cc(N=Cc2[nH]c3ccc(Br)c(Cl)c3c2O)c1	-2	2	-2	18*	1	.
c1ccc(-c2nnsc2Sc2ccccn2)cc1	1	10	4	14*	-8	54*
O=C(CCN1C(=O)S/C(=C\c2cccs2)C1=O)Nc1nccs1	-3	-9	-4	1	5	1
CS(=O)(=O)Nc1ccc2c(c1)[C@@H]1C[C@H](CC(=O)NCCN3CCCCC3)O[C@H](CO)[C@@H]1O2	.	.	.	.	.	-2
Cc1ccccc1C(=O)Nc1c(C(=O)N2CCCC2)cnn1-c1ccccc1	.	12	-1	-1	-4	2
O=C1c2ccccc2C(=O)N1CCSc1ccccc1	-10	-7	.	2	-7	50*
O=C(/C=C/Nc1ccc(Br)cn1)c1cccc(OC(F)F)c1	-3	-2	3	14*	-4	68*
CC1CC(NC(=O)c2c(O)nc3ccccn3c2=O)CC(C)(C)C1 (stereo unspecified)	13	-4	2	-2	-1	0
O=[N+]([O-])c1cccc(-c2csc(N/N=C/c3cccc(O)c3)n2)c1	-17	5	0	24*	28	29
Clc1ccc(-c2nnc(SCc3ccon3)o2)c(Cl)c1	-15	37*	2	0	-2	1
O=C(Nc1ccc(-c2cn3c(n2)SCC3)cc1)c1ccc2ccccc2n1	-7	26	-2	22*	14	.
CCCNC(=O)C[C@@H]1C[C@@H]2c3cc(NS(=O)(=O)c4ccc(F)cc4)ccc3O[C@@H]2[C@@H](CO)O1	.	.	.	.	.	-1
CC(C)(C)n1ncc2c(=O)n(CC(=O)NC3CCCCC3)cnc21	-36	6	0	0	2	44*
CCOc1cccc(C(=O)Nc2ccc(N(CC)CC)cc2)c1	.	-13	-7	-2	-5	44*
Cc1noc(C)c1NC(=O)N(C)C[C@H]1Oc2ccc(NC(=O)CCCCCC(=O)Nc3ccccc3N)cc2CC(=O)N([C@@H](C)CO)C[C@@H]1C	.	.	.	.	.	4
CO[C@H]1CC[C@@H]2CCN(C)C(=O)[C@@H](C)N(C)C(=O)c3cc(C#N)ccc3OC[C@H]1O2	.	.	.	.	.	3
CCCn1c(=O)c(C(=O)Nc2ccccc2)c(O)c2ccccc21	9	-17	-1	-17	-2	31
CC(=O)Nc1ccc(N/C=C/C(=O)c2ccccc2)cc1	0	20	7	9	-3	37
C[C@H]1CCCCO[C@@H](CN(C)CC2CCCCC2)[C@@H](C)CN([C@@H](C)CO)C(=O)c2cc(NS(=O)(=O)c3ccc(F)cc3)ccc2O1	.	.	.	.	.	5
O=C(Cc1ccccn1)NCC[C@@H]1CC[C@H](NS(=O)(=O)c2ccc(F)cc2)[C@@H](CO)O1	.	.	.	.	.	5
O=C(NC[C@@H]1[C@@H](c2ccccc2)[C@@H](CO)N1C(=O)Cc1cccnc1)C1CC1	.	.	.	.	.	-10
Nc1c(-c2cccc(Cl)c2)cnc2c(-c3ccccc3)cnn12	7	-8	3	3	6	60*
SMILES	Vif inh	SKN-1 block	SMARCA2 activ	GRIN3A LBD mod	NadD inh	esBAF inh
COCc1cc(=O)n2[nH]c(-c3cccc(Br)c3)cc2n1	.	15	4	-5	-4	-12
O=C(C[C@@H]1CC[C@@H]2[C@H](COC[C@@H](O)CN2Cc2ccccc2F)O1)N1CCc2ccccc2C1	.	.	.	.	.	5
C=CCNc1nc(C(=O)OC(C)C(=O)c2ccc(C)cc2)cs1 (stereo unspecified)	-1	-31	3	0	0	57*
O=C(COC(=O)c1ccc(-c2cnc3ccccc3n2)cc1)c1ccccc1	-1	0	0	-1	-4	5
CN(C)/N=C/C=C1\CC/C(=C\c2ccc(Br)cc2)C1=O	15	41*	0	4	-7	20
C#CCNC(=O)C1=C[C@@H](c2cn(C(C)=O)c3ccccc23)C[C@@H](OCCCCO)O1	-1	45*	-1	-1	1	6
Cc1nc(NC(=O)c2cc3ccccc3o2)sc1C	6	-2	3	-3	-6	-17
C[C@H](CO)N1C[C@H](C)[C@H](CN(C)Cc2ccc(C(=O)O)cc2)OCCCC[C@H](C)Oc2ccc(NC(=O)CCC(F)(F)F)cc2C1=O	.	.	.	.	.	-5
O=[N+]([O-])c1ccc(-c2nc(NCc3ccccc3)c3ccccc3n2)cc1	-1	-9	2	50*	7	.
CC(=O)Nc1ccc(S(=O)(=O)Nc2nc3ccccc3nc2Cl)cc1	-8	5	0	38*	-4	.
O=C(N/N=C/c1ccsc1)c1cc(-c2cccs2)nc2ccccc12	-2	-2	-2	12*	9	.
CCN(CC(=O)NC(C)(C)C)Cc1nc2c(Br)cc(Br)cc2c(=O)[nH]1	-20	-7	-1	0	-5	.
O=C(NC1Cc2ccccc2C1)[C@H]1[C@H](CO)[C@H]2Cn3c(cccc3=O)[C@H]2N1C(=O)c1ccccn1	.	.	.	.	.	3
CN(C)CC(=O)Nc1ccc2c(c1)[C@@H]1C[C@H](CC(=O)NCc3cccnc3)O[C@@H](CO)[C@@H]1O2	.	.	.	.	.	0
Oc1c(Cl)cc(Cl)cc1/C=C/c1ccc2cccc(O)c2n1	-4	10	-1	25*	15	.
CCOC(=O)c1ccc(NC(=O)c2cc3ccccc3o2)cc1	-14	6	2	8	-15	25
Oc1ccc(Cl)cc1-c1cc(-c2cccc(Br)c2)n[nH]1	-3	-10	-1	31*	4	17
O=C(NCc1ccccc1C(F)(F)F)c1cccc2c1C(=O)c1ccc(N3CCCCC3)cc1S2(=O)=O	+	-14	1	-6	22	-2
O=C(C[C@H]1C[C@@H]2c3cc(NC(=O)c4ccc5c(c4)OCO5)ccc3O[C@@H]2[C@@H](CO)O1)NCc1ccc(Cl)cc1	.	.	.	.	.	3
COc1ccc(-c2cc(-c3nc4ccccn4c3NCc3ccccc3)ccc2OC)cc1	77*	-1	-3	-25	-8	-25
CCC(C)C(=O)Nn1c(C2CC2)nc2cc(OC)c(OC)cc2c1=O (stereo unspecified)	125*	-5	0	0	1	.
C/C(=N\Nc1ccc(C(F)(F)F)cc1[N+](=O)[O-])C1CC1	-3	6	-2	14*	4	.

Screening data as filed in PubChem BioAssay.
